Statin myotox sup: protects C2C12 myotubes from simvastatin toxicity; ATP luminescence, 48 h; scaled: DMSO 0, geranylgeraniol control 100; rescue of ATP level, % at 7.49 µM; 330,000 tested, 0.78% active; AID 602340;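 active means mean ATP rescue above about 67%, or every replicate alone reaching that limit, limit read from the data, passing the limit was not always enough; inconclusive means no clear call, values can overlap the other calls; inactive means mean under the limit and some replicate under it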;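 further: myotubes were challenged with 10 µM simvastatin during compound exposure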
MITF TRPM1 HTS: MITF TRPM1 promoter activation in melanoma cells; SK-MEL-5 TRPM1-promoter luciferase, 24 h; % of positive control, neutral wells = 0; 300,000 tested, 0.75% active; AID 588334; activation, % at 12.5 µM;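 active means mean activation of at least 80% with every replicate also reaching 80%; inconclusive means mean reaches 80% but some replicate falls short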;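 further: 0% = neutral control wells and 100% = parthenolide positive control wells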
Rtt109 HAT inh: blocks Candida albicans Rtt109/Vps75 acetyltransferase activity. purified Rtt109/Vps75, ThioGlo CoA-SH fluorescence, 4 h. Q5AAJ8. inhibition, % at 34.9 µM. AID 540336. 330,000 tested, 0.16% active;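 active means inhibition of at least 50% in every replicate; inconclusive means best replicate reaches 50% inhibition but some replicates fall short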
Target sequence (Q5AAJ8 whole entry, looked up): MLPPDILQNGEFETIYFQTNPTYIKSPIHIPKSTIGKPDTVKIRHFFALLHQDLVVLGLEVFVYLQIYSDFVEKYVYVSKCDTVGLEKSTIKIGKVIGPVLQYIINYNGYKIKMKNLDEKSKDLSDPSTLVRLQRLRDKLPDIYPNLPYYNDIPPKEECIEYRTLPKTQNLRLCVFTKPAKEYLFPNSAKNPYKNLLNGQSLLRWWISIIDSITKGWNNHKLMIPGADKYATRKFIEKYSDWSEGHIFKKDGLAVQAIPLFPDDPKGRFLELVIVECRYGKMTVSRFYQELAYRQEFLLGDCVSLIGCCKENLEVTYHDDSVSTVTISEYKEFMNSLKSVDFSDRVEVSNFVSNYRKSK
Wnt bcat act: activators of Wnt/beta-catenin signaling. Wnt/beta-catenin reporter cell assay, activator, plate reader. activation, % at 9.35 µM. 300,000 tested, 1.2% active; in the data active means activation above about 30%, passing the limit was not always enough; inconclusive means no clear call, values can overlap the other calls;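 further: 0% = neutral control wells and 100% = positive control wells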
esBAF inh: SWI/SNF esBAF complex inhibition; 350,000 tested, 2% active; reporter increase, % at 12.5 µM; AID 602393; mouse ES cells, Bmi1-luciferase knock-in reporter, 24 h; 100% = twice the neutral-well signal; in the data active means activation above about 40%; inconclusive means no clear call, values can overlap the other calls;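 further: 0% = median of the plate's neutral control wells and 100% = double that signal; a rise in the Bmi1 reporter signal indicates esBAF inhibition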
Active calls of the source: *; ? = inconclusive; · = no result shown. Hits are enriched below; roughly 3.1% of the tested compounds scored in any of these assays.

SMILES	Statin myotox sup	MITF TRPM1 HTS	Rtt109 HAT inh	Wnt bcat act	esBAF inh
N#Cc1cc2cc3c(cc2nc1N1CCCCC1)OCCO3	13	102*	-32	32*	70*
O=C(CCS(=O)(=O)c1ccccc1Cl)NC1CCCCCC1	-6	51	-6	21	49*
O=C(NCc1nnnn1-c1ccc(F)cc1)c1ccc([N+](=O)[O-])o1	70*	-33	-18	4	3
COc1ccc(NC(=O)C2CCCO2)cc1 (stereo not given)	2	·	-6	1	2
CO[C@@H]1CC[C@@H]2CCN(C)C(=O)CCCN(C)C(=O)c3cccc(C#N)c3OC[C@H]1O2	-1	·	·	·	5
COC(=O)c1cnn(-c2nc(-c3ccccc3)cs2)c1N	-5	66	2	12	65*
C[C@H](CO)N1C[C@H](C)[C@H](CN(C)C(=O)C2CC2)Oc2cc(C#CCN(C)C)ccc2S1(=O)=O	11	·	·	·	2
C[C@H]1CN([C@@H](C)CO)C(=O)Cc2cc(NC(=O)CCCCCC(=O)Nc3ccccc3N)ccc2O[C@@H]1CN(C)C(=O)Nc1ccc2c(c1)OCO2	18	·	·	·	4
COCC#Cc1cnc2c(c1)C(=O)N([C@H](C)CO)C[C@H](C)[C@H](CN(C)C(=O)c1cccc(F)c1)O2	1	·	·	·	2
COc1ccc(NC(=O)Cn2nc3n(c2=S)CCC3)cc1	100*	·	-13	0	-2
COc1ccc(C(=O)Nc2cccc(-c3ccc(N4CCOCC4)nn3)c2)cc1OC	-14	96*	11	26	19
CCn1c(CCNC(=O)c2cccs2)nnc1SCC(=O)Nc1nc(-c2ccccc2)cs1	-2	·	-3	·	44*
Cc1cccnc1NC(=O)c1cc2ccccc2oc1=O	9	12	3	47*	?
CN(C)CCN1C(=O)C(=O)/C(=C(/O)c2ccc3c(c2)OCCO3)C1c1ccccn1 (stereo not given)	-4	0	0	37*	9
Cc1nnc(-c2cnn(-c3ccccc3)c2N)n1Cc1cccc(C(F)(F)F)c1	-12	·	4	·	9
Cc1cc(-n2c(C)cc(C(=O)CSc3nnnn3-c3ccccc3)c2C)no1	-8	-2	0	-5	5
COc1ccccc1OCC(=O)NCC1CCCCC1	·	12	5	·	·
COc1ccc(S(=O)(=O)N/N=C\c2ccc3c(c2)OCO3)c(OC)c1	·	-4	-5	-9	·
COc1ccc(CCCNC(=O)C2CCC(=O)N(Cc3ccccc3F)C2)cc1 (stereo not given)	-10	38	-1	9	11
COc1ccccc1-c1ccc(Nc2ccc(C(=O)N3CCOCC3)cc2)nn1	-19	3	1	·	9
COc1ccc(N(CC(=O)NC2CC3CCC2C3)S(=O)(=O)c2ccc(C)cc2)cc1Cl (stereo not given)	·	·	·	51*	·
C[C@@H]1CN([C@@H](C)CO)C(=O)c2cc(NC(=O)CCC(F)(F)F)ccc2O[C@@H](C)CCCCO[C@@H]1CN(C)C(=O)C1CCCCC1	·	·	·	·	-5
C[C@H]1CCCCO[C@H](CN(C)C(=O)Nc2ccccc2)[C@@H](C)CN([C@@H](C)CO)C(=O)c2cc(NC(=O)Nc3ccc(F)cc3)ccc2O1	·	·	·	·	2
COC(=O)c1ccccc1NC(=O)Nc1ccc(Br)cn1	·	4	-2	3	·
c1ccc(-c2nnc(SCc3ccncc3)o2)cc1	-1	·	·	1	37
SMILES	Statin myotox sup	MITF TRPM1 HTS	Rtt109 HAT inh	Wnt bcat act	esBAF inh
Cn1c(SCc2ccccc2F)nnc1-c1ccccn1	0	54	1	56*	27
O=C(CN(C(=O)CCC(=O)Nc1ccccn1)c1ccc2c(c1)OCCO2)NCCc1ccccc1	100*	-4	5	0	1
CC(=O)c1cccc(NC(=O)c2ccc(-c3ccccc3[N+](=O)[O-])o2)c1	4	26	-2	109*	103*
CC(=O)Nc1ccc2nc(C3CC3)n(Cc3ccc(Cl)cc3)c(=O)c2c1	7	43	6	-2	75*
C[C@@H]1CN([C@@H](C)CO)C(=O)Cc2cc(NS(C)(=O)=O)ccc2O[C@H]1CN(C)Cc1ccc(Oc2ccccc2)cc1	3	·	·	·	3
COCC(=O)Nc1ccc2c(c1)C(=O)N(C)[C@H]1CC[C@H](CC(=O)NC3CCCC3)O[C@@H]1CO2	11	·	·	·	-1
O=C(Nc1nc(=O)c2ccccc2s1)c1ccc(F)cc1	19	62	5	-2	51*
COc1ccc(C(=O)Nc2ccc(Cl)cn2)cc1S(=O)(=O)N1CCCC1	5	18	4	5	14
COc1ccccc1C(=O)Nc1nnc(SCC(=O)NCC2CCCO2)s1 (stereo not given)	11	?	-7	34*	5
